The other results are listed elsewhere or left out.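 The calls were made as follows: active = mean activation above a set limit carried over from the earlier primary screen (cut at about 22% in these data); inactive = the rest.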
Target: Caspase-3 (Homo sapiens) (UniProt P42574)
Assay: activators of human procaspase-3 D3A mutant, confirmation, biochemical, absorbance, PC-3 D3A mutant, triplicate (AID 488954)
Conditions: recombinant PC-3 D3A, Ac-DEVD-pNA absorbance 405 nm; at 8.5 µM; active compounds read high; 100% is higher-enzyme control

Sequence of Caspase-3 (Homo sapiens) (P42574 whole entry D9A/D28A/D175A): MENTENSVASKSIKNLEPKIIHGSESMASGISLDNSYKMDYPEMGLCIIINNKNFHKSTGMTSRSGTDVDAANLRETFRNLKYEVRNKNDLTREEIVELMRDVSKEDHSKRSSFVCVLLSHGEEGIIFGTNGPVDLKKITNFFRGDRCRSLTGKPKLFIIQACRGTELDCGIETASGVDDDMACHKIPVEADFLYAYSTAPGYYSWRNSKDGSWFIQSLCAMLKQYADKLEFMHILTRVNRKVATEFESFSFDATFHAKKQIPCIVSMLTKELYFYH

activation, inactive:
O=C(CCNS(=O)(=O)c1ccccc1C(F)(F)F)NCc1ccc2c(c1)OCO2 5.75%
COc1ccc2nc(Nc3nc4ccc(NC(C)=O)cc4s3)sc2c1 -1.02%
COC(=O)c1cnc(Nc2cc(C)ccc2OC)c2ccccc12 -14.1%
COc1ccccc1NS(=O)(=O)c1ccc(C(=O)N2CCN(c3ccccc3O)CC2)cc1 5.8%
COC(=O)Cc1cc(=O)oc2c(C)c(O)ccc12 -12.9%
COc1ccc(-c2sc3ccc(OC)cc3c2C#Cc2ccccn2)cc1 14.4%
COc1ccc(CCNC(=O)COC(=O)c2ccc[nH]c2=O)cc1 5.06%
CN1CCN(CCCNC(=O)c2ccc(/C=C3\Oc4ccccc4N(Cc4ccc(Cl)cc4)C3=O)cc2)CC1 -14.8%
CCOc1ccc2nc(NCCNS(=O)(=O)c3ccccc3)c(C#N)cc2c1 -14.1%
Oc1ccccc1C1=NN(c2ccccc2)C(c2ccccc2)C1 (stereo unspecified) -13.4%
Cc1nn(C)cc1CNC(=O)Nc1ccc(Cl)cc1 3.2%
